Source: PubChem BioAssay AID1159580 (chemical genetic matrix, 2015)
Screen size: about 5,500 compounds; about 2,000 (36%) were called active. Not shown: some 18% with an inconclusive outcome. Cut-off read from the data, not from the text of the source: active = normalized growth mostly below about 0.91 (no sharp cut-off); inconclusive = no clear call, values can overlap the other calls; inactive = mostly above about 0.92. The list shows a part of the results.

Assay: chemical genetic growth profiling, strain panel (AID 1159580);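 note: tested at 20 µM; growth read once vehicle control cultures reached saturation at 30 °C; 1 = growth at the plate median or of vehicle wells; lower values mean less growth of the strain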
Conditions: growth OD

Measured: normalized growth

C=C[C@@](C)(O)CCC1C(=C)C[C@H](O)C2C(C)(C)CCCC12C (some centres not stated)
inactive: S. cerevisiae deletion strains, locus YJR075W, strain HOC1, active compounds read low 1.01 | S. cerevisiae deletion strains, locus YKL009W, strain mrt4, active compounds read low 1.01 | S. cerevisiae deletion strains, locus YKL068W, active compounds read low 1.01 | S. cerevisiae deletion strains, locus YKL085W, strain MDH1 (second series), active compounds read low 1.02 | S. cerevisiae deletion strains, locus YKL085W, strain MDH1, active compounds read low 1.02 | S. cerevisiae deletion strains, locus YKL160W, strain elf1, active compounds read low 0.981 | S. cerevisiae deletion strains, locus YKL190W, strain CNB1, active compounds read low 1.01 | S. cerevisiae deletion strains, locus YKR001C, strain vps1, active compounds read low 1.01 | S. cerevisiae deletion strains, locus YKR026C, strain gcn3, active compounds read low 0.992 | S. cerevisiae deletion strains, locus YKR091W, strain srl3, active compounds read low 0.991 | S. cerevisiae deletion strains, locus YLL001W, strain dnm1, active compounds read low 0.97 | S. cerevisiae deletion strains, locus YLL026W, active compounds read low 0.998 | S. cerevisiae deletion strains, locus YLL041C, strain sdh2, active compounds read low 0.984 | S. cerevisiae deletion strains, locus YLR027C, strain aat2, active compounds read low 0.995 | S. cerevisiae deletion strains, locus YLR039C, strain RIC1, active compounds read low 0.949 | S. cerevisiae deletion strains, locus YLR058C, strain SHM2, active compounds read low 1.01 | S. cerevisiae deletion strains, locus YLR102C, strain apc9, active compounds read low 1.03 | S. cerevisiae deletion strains, locus YLR113W, strain HOG1, active compounds read low 0.867 | S. cerevisiae deletion strains, locus YLR221C, strain rsa3, active compounds read low 0.968 | S. cerevisiae deletion strains, locus YLR258W, strain gsy2, active compounds read low 0.983 | S. cerevisiae deletion strains, locus YLR262C, strain YPT6 (second series), active compounds read low 0.876 | S. cerevisiae deletion strains, locus YLR262C, strain YPT6, active compounds read low 0.943 | S. cerevisiae deletion strains, locus YLR268W, strain sec22, active compounds read low 1.01 | S. cerevisiae deletion strains, locus YLR320W, strain mms22, active compounds read low 0.946 | S. cerevisiae deletion strains, locus YLR330W, strain CHS5, active compounds read low 1.01 | S. cerevisiae deletion strains, locus YLR342W, strain FKS1 (second series), active compounds read low 0.985 | S. cerevisiae deletion strains, locus YLR342W, strain FKS1, active compounds read low 0.976 | S. cerevisiae deletion strains, locus YLR357W, strain rsc2, active compounds read low 1.01 | S. cerevisiae deletion strains, locus YLR370C, strain arc18, active compounds read low 0.976 | S. cerevisiae deletion strains, locus YLR371W, strain rom2, active compounds read low 1.04 | S. cerevisiae deletion strains, locus YLR384C, strain iki3, active compounds read low 0.98 | S. cerevisiae deletion strains, locus YLR418C, strain cdc73, active compounds read low 0.994 | S. cerevisiae deletion strains, locus YML016C, strain PPZ1, active compounds read low 1 | S. cerevisiae deletion strains, locus YML032C, strain rad52, active compounds read low 1.05 | S. cerevisiae deletion strains, locus YML120C, strain ndi1, active compounds read low 0.99 | S. cerevisiae deletion strains, locus YML124C, strain tub3, active compounds read low 1.02 | S. cerevisiae deletion strains, locus YMR058W, strain fet3, active compounds read low 0.995 | S. cerevisiae deletion strains, locus YMR078C, strain ctf18, active compounds read low 1.03 | S. cerevisiae deletion strains, locus YMR125W, strain sto1, active compounds read low 1.01 | S. cerevisiae deletion strains, locus YMR129W, active compounds read low 0.985 | S. cerevisiae deletion strains, locus YMR205C, strain PFK2, active compounds read low 0.934 | S. cerevisiae deletion strains, locus YMR223W, strain ubp8, active compounds read low 1.02 | S. cerevisiae deletion strains, locus YMR231W, strain pep5, active compounds read low 0.999 | S. cerevisiae deletion strains, locus YMR263W, strain SAP30, active compounds read low 1.01 | S. cerevisiae deletion strains, locus YMR307W, strain GAS1, active compounds read low 1.01 | S. cerevisiae deletion strains, locus YNL067W, strain RPL9B, active compounds read low 0.996 | S. cerevisiae deletion strains, locus YNL071W, strain lat1, active compounds read low 0.928 | S. cerevisiae deletion strains, locus YNL128W, strain TEP1, active compounds read low 1.01 | S. cerevisiae deletion strains, locus YNL153C, strain GIM3, active compounds read low 1.01 | S. cerevisiae deletion strains, locus YNL183C, strain NPR1, active compounds read low 0.923 | S. cerevisiae deletion strains, locus YNL209W, strain ssb2, active compounds read low 0.998 | S. cerevisiae deletion strains, locus YNL233W, strain BNI4, active compounds read low 1.02 | S. cerevisiae deletion strains, locus YNL248C, strain rpa49, active compounds read low 0.984 | S. cerevisiae deletion strains, locus YNL250W, strain rad50, active compounds read low 1.03 | S. cerevisiae deletion strains, locus YNL271C, strain bni1, active compounds read low 1.03 | S. cerevisiae deletion strains, locus YNL298W, strain CLA4, active compounds read low 1.02 | S. cerevisiae deletion strains, locus YNL307C, strain MCK1, active compounds read low 1 | S. cerevisiae deletion strains, locus YNL322C, strain KRE1 (second series), active compounds read low 0.986 | S. cerevisiae deletion strains, locus YNL322C, strain KRE1, active compounds read low 1.01 | S. cerevisiae deletion strains, locus YNR049C, strain mso1, active compounds read low 0.994 | S. cerevisiae deletion strains, locus YNR052C, strain pop2, active compounds read low 1.02 | S. cerevisiae deletion strains, locus YOL006C, strain TOP1, active compounds read low 0.935 | S. cerevisiae deletion strains, locus YOL012C, strain htz1 1.27 | S. cerevisiae deletion strains, locus YOL147C, strain pex11, active compounds read low 1.02 | S. cerevisiae deletion strains, locus YOR001W, strain rrp6, active compounds read low 0.984 | S. cerevisiae deletion strains, locus YOR061W, strain CKA2, active compounds read low 1.01 | S. cerevisiae deletion strains, locus YOR069W, strain VPS5, active compounds read low 1.01 | S. cerevisiae deletion strains, locus YOR070C, strain gyp1, active compounds read low 0.986 | S. cerevisiae deletion strains, locus YOR080W, strain dia2, active compounds read low 0.998 | S. cerevisiae deletion strains, locus YOR083W, strain WHI5, active compounds read low 0.964 | S. cerevisiae deletion strains, locus YOR106W, strain vam3, active compounds read low 0.978 | S. cerevisiae deletion strains, locus YOR136W, strain idh2, active compounds read low 1.03 | S. cerevisiae deletion strains, locus YOR144C, strain elg1, active compounds read low 1.02 | S. cerevisiae deletion strains, locus YOR184W, strain ser1, active compounds read low 1.01 | S. cerevisiae deletion strains, locus YOR231W, strain MKK1, active compounds read low 0.923 | S. cerevisiae deletion strains, locus YOR265W, strain rbl2, active compounds read low 0.992 | S. cerevisiae deletion strains, locus YOR270C, strain vph1, active compounds read low 0.886 | S. cerevisiae deletion strains, locus YOR290C, strain snf2, active compounds read low 0.934 | S. cerevisiae deletion strains, locus YOR316C, strain cot1, active compounds read low 1.03 | S. cerevisiae deletion strains, locus YPL051W, strain arl3, active compounds read low 0.975 | S. cerevisiae deletion strains, locus YPL055C, strain LGE1, active compounds read low 1.01 | S. cerevisiae deletion strains, locus YPL078C, strain atp4, active compounds read low 0.978 | S. cerevisiae deletion strains, locus YPL106C, strain sse1, active compounds read low 1.03 | S. cerevisiae deletion strains, locus YPL240C, strain hsp82, active compounds read low 0.984 | S. cerevisiae deletion strains, locus YPL241C, strain CIN2, active compounds read low 1.01 | S. cerevisiae deletion strains, locus YPL256C, strain CLN2, active compounds read low 0.953 | S. cerevisiae deletion strains, locus YPR119W, strain clb2, active compounds read low 1.03 | S. cerevisiae deletion strains, locus YPR141C, strain kar3, active compounds read low 1.03 | S. cerevisiae deletion strains, locus YPR163C, strain tif3, active compounds read low 1.02 | S. cerevisiae deletion strains, locus YPR167C, strain met16, active compounds read low 1.02 | S. cerevisiae deletion strains, strain wtn01, active compounds read low 1.02 | S. cerevisiae strains, strain wild type, active compounds read low 1.01
